Measurements taken from the supplement of paper PMC6522484.
± gives the standard deviation of the averaged measurements.

Legend:
[1] = tested on: DLD1; experiment: cell viability (CellTiter-Glo) relative to plate median (fraction of plate median); higher = more viable cells; conditions: 5 µM; treatment time 24 h; reporter: 7TFP
Outline: (§1)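 Colorectal cancer cell lines stably carrying lentiviral TCF/Wnt firefly luciferase reporters (7TFP or TCF4/Wnt) were plated in 384-well plates and, 24 h later, given library compounds at a final 5 µM for 24 h. Firefly luciferase or CellTiterGlo luminescence was read on parallel plates with a Tecan F500 reader. Each well's signal was normalised to the plate median in webcellHTS2 (additive, without log transformation). Values are the mean of two independent replicates.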

[2] = tested on: HCT116; experiment: as above; conditions: 5 µM; treatment time 24 h; reporter: TCF4/Wnt
Outline: as §1

[3] = tested on: SW480; experiment: as above; conditions: 5 µM; treatment time 24 h; reporter: 7TFP
Outline: as §1

[4] = tested on: DLD1; experiment: TCF/Wnt firefly luciferase reporter signal relative to plate median (fraction of plate median); higher = higher Wnt reporter signal; conditions: 5 µM; treatment time 24 h; reporter: 7TFP
Outline: as §1

[5] = tested on: SW480; experiment: as above; conditions: 5 µM; treatment time 24 h; reporter: 7TFP
Outline: as §1

Compound: O=C1NS(=O)(=O)c2ccccc21
- cell viability [1]: 0.973 ± 0.052
- cell viability [2]: 1.1 ± 0.085
- cell viability [3]: 1.03 ± 0.044
- TCF/Wnt firefly luciferase reporter signal [4]: 1.1 ± 0.042
- TCF/Wnt firefly luciferase reporter signal [5]: 0.96 ± 0.14

Compound: O=C(O)c1cc(O)c(O)c(O)c1
- cell viability [1]: 0.906 ± 0.059
- cell viability [2]: 0.955 ± 0.093
- cell viability [3]: 1 ± 0.08
- TCF/Wnt firefly luciferase reporter signal [4]: 1.11 ± 0.17
- TCF/Wnt firefly luciferase reporter signal [5]: 1.03 ± 0.17

Compound: COC[C@H]1O[C@@H](OC2OC[C@@H]3O[C@]4(O[C@H]3[C@H]2OC(=O)C(C)C)O[C@H](C)[C@@](O)(C(C)=O)[C@@H]2OCO[C@H]24)[C@@H](OC)[C@@H](O)[C@@H]1O[C@@H]1O[C@H](C)[C@H](OC)[C@H](O[C@H]2C[C@@]3(C)OC4(C[C@@H](O)[C@H](O[C@H]5C[C@@H](O)[C@H](OC(=O)c6c(C)c(Cl)c(O)c(Cl)c6OC)[C@@H](C)O5)[C@@H](C)O4)O[C@@H]3[C@@H](C)O2)[C@H]1O (stereo not given in full) [Avilamycin A]
- cell viability [1]: 0.977 ± 0.033
- cell viability [2]: 1.02 ± 0.042
- cell viability [3]: 0.991 ± 0.042
- TCF/Wnt firefly luciferase reporter signal [4]: 1.03 ± 0.028
- TCF/Wnt firefly luciferase reporter signal [5]: 1.03 ± 0.078

Compound: Cc1cc(C)cc(OCC2CNC(=O)O2)c1 (stereo not given)
- cell viability [1]: 0.964 ± 0.013
- cell viability [2]: 1.07 ± 0.1
- cell viability [3]: 0.975 ± 0.05
- TCF/Wnt firefly luciferase reporter signal [4]: 1.02
- TCF/Wnt firefly luciferase reporter signal [5]: 0.957 ± 0.039

Compound: OC1=Cc2c(O)cc(O)cc2OC1(O)c1ccc(O)c(O)c1 (stereo not given)
- cell viability [1]: 0.963 ± 0.053
- cell viability [2]: 1.07 ± 0.17
- cell viability [3]: 0.943 ± 0.044
- TCF/Wnt firefly luciferase reporter signal [4]: 0.923 ± 0.07
- TCF/Wnt firefly luciferase reporter signal [5]: 0.9795 ± 0.0021

Compound: CCCC(=O)NCCc1ccccc1 [N-(2-Phenyl)ethylbutyramide]
- cell viability [1]: 1.07 ± 0.11
- cell viability [2]: 1.08 ± 0.15
- cell viability [3]: 1.06 ± 0.071
- TCF/Wnt firefly luciferase reporter signal [4]: 1.07 ± 0.14
- TCF/Wnt firefly luciferase reporter signal [5]: 0.9865 ± 0.00071

Compound: CC(C)(C)CC(C)(C)c1ccc(OCCOCC[N+](C)(C)Cc2ccccc2)cc1
- cell viability [1]: 1.07 ± 0.028
- cell viability [2]: 0.99 ± 0.071
- cell viability [3]: 1.05 ± 0.021
- TCF/Wnt firefly luciferase reporter signal [4]: 0.983 ± 0.081
- TCF/Wnt firefly luciferase reporter signal [5]: 0.897 ± 0.017

Compound: OCCOCCN1CCN(C2=Nc3ccccc3Sc3ccccc32)CC1
- cell viability [1]: 1.05 ± 0.094
- cell viability [2]: 1 ± 0.15
- cell viability [3]: 0.991 ± 0.013
- TCF/Wnt firefly luciferase reporter signal [4]: 1.03 ± 0.028
- TCF/Wnt firefly luciferase reporter signal [5]: 1.08 ± 0.014

Compound: O=C1CN(/N=C/c2ccc(-c3ccc([N+](=O)[O-])cc3)o2)C(=O)N1
- cell viability [1]: 0.999 ± 0.044
- cell viability [2]: 0.9895 ± 0.005
- cell viability [3]: 0.97 ± 0.018
- TCF/Wnt firefly luciferase reporter signal [4]: 1 ± 0.042
- TCF/Wnt firefly luciferase reporter signal [5]: 1.02 ± 0.014

Compound: CC(C)CC(NC(=O)OCC1c2ccccc2-c2ccccc21)C(=O)O (stereo in doubt)
- cell viability [1]: 1.06 ± 0.057
- cell viability [2]: 0.996 ± 0.035
- cell viability [3]: 1.01 ± 0.021
- TCF/Wnt firefly luciferase reporter signal [4]: 0.979 ± 0.027
- TCF/Wnt firefly luciferase reporter signal [5]: 1.02 ± 0.029

Compound: CCC/C=C1\OC(=O)C2=C1CCC=C2
- cell viability [1]: 0.992 ± 0.083
- cell viability [2]: 0.973 ± 0.0028
- cell viability [3]: 0.9545 ± 0.00071
- TCF/Wnt firefly luciferase reporter signal [4]: 0.948 ± 0.1
- TCF/Wnt firefly luciferase reporter signal [5]: 0.967 ± 0.061

Compound: Cc1nc2ccccc2c(=O)[nH]1 [2-Methyl-3H-quinazoline-4-on]
- cell viability [1]: 0.991 ± 0.011
- cell viability [2]: 1.06 ± 0.064
- cell viability [3]: 0.979 ± 0.044
- TCF/Wnt firefly luciferase reporter signal [4]: 1.01 ± 0.09
- TCF/Wnt firefly luciferase reporter signal [5]: 1.1 ± 0.021

Compound: CC(=O)OC1CCC2(O)CC1(C)CCC1C2CC1(C)C (stereo not given)
- cell viability [1]: 1.03 ± 0.014
- cell viability [2]: 1.06 ± 0.05
- cell viability [3]: 1.05
- TCF/Wnt firefly luciferase reporter signal [4]: 0.9135 ± 0.0064
- TCF/Wnt firefly luciferase reporter signal [5]: 0.933 ± 0.057

Compound: COc1ccc(/C=C/C(=O)c2ccc(O)cc2O)cc1
- cell viability [1]: 0.938 ± 0.088
- cell viability [2]: 0.947 ± 0.065
- cell viability [3]: 1.035 ± 0.0071
- TCF/Wnt firefly luciferase reporter signal [4]: 1.085 ± 0.0071
- TCF/Wnt firefly luciferase reporter signal [5]: 0.794 ± 0.054

Compound: CCN(CCCc1ccccc1)CCCc1ccccc1
- cell viability [1]: 1 ± 0.22
- cell viability [2]: 1.06 ± 0.021
- cell viability [3]: 1.08 ± 0.035
- TCF/Wnt firefly luciferase reporter signal [4]: 1 ± 0.036
- TCF/Wnt firefly luciferase reporter signal [5]: 0.916 ± 0.055

Compound: CC1=NN(c2ccccc2)C(=O)C1
- cell viability [1]: 1.03 ± 0.054
- cell viability [2]: 0.921 ± 0.021
- cell viability [3]: 1.03 ± 0.06
- TCF/Wnt firefly luciferase reporter signal [4]: 0.979 ± 0.14
- TCF/Wnt firefly luciferase reporter signal [5]: 1.01 ± 0.025

Compound: C=C1CCC(C2CC(=O)OC2=O)C(=O)CCC2C1CC2(C)C (stereo not given)
- cell viability [1]: 1.01 ± 0.049
- cell viability [2]: 1.04 ± 0.09
- cell viability [3]: 0.958 ± 0.0085
- TCF/Wnt firefly luciferase reporter signal [4]: 1.01 ± 0.19
- TCF/Wnt firefly luciferase reporter signal [5]: 0.901 ± 0.018

Compound: C=C1C(=O)C[C@@H]2[C@@H]3CC[C@@H](C(=O)O)[C@@]12CC3(C)C [Terrecyclic Acid A]
- cell viability [1]: 0.873 ± 0.051
- cell viability [2]: 0.919 ± 0.047
- cell viability [3]: 0.974 ± 0.022
- TCF/Wnt firefly luciferase reporter signal [4]: 0.957 ± 0.1
- TCF/Wnt firefly luciferase reporter signal [5]: 0.961 ± 0.044

Compound: CC(C)CCC[C@@H](C)[C@H]1CC[C@H]2[C@@H]3C(=O)C=C4C[C@@H](O)CC[C@]4(C)[C@H]3CC[C@]12C
- cell viability [1]: 1.1 ± 0.092
- cell viability [2]: 0.99
- cell viability [3]: 1.04 ± 0.1
- TCF/Wnt firefly luciferase reporter signal [4]: 0.959 ± 0.018
- TCF/Wnt firefly luciferase reporter signal [5]: 1.01 ± 0.027

Compound: CCOC(=O)OC(C)OC(=O)[C@@H]1N2C(=O)[C@@H](NC(=O)[C@H](N)c3ccccc3)[C@H]2SC1(C)C (stereo not given in full)
- cell viability [1]: 1.05 ± 0.014
- cell viability [2]: 1.01 ± 0.071
- cell viability [3]: 1.01 ± 0.014
- TCF/Wnt firefly luciferase reporter signal [4]: 1.09 ± 0.12
- TCF/Wnt firefly luciferase reporter signal [5]: 1.08 ± 0.035

Compound: CN(C)CCC=C1c2ccccc2CCc2ccccc21
- cell viability [1]: 0.958 ± 0.036
- cell viability [2]: 0.997 ± 0.047
- cell viability [3]: 0.989 ± 0.016
- TCF/Wnt firefly luciferase reporter signal [4]: 0.952 ± 0.061
- TCF/Wnt firefly luciferase reporter signal [5]: 0.963 ± 0.046

Compound: COc1ccc(CCN(C)CCCC(C#N)(c2ccc(OC)c(OC)c2)C(C)C)cc1OC (stereo not given)
- cell viability [1]: 1.04 ± 0.12
- cell viability [2]: 0.971 ± 0.07
- cell viability [3]: 1.02 ± 0.014
- TCF/Wnt firefly luciferase reporter signal [4]: 1.01 ± 0.12
- TCF/Wnt firefly luciferase reporter signal [5]: 1.03 ± 0.11

Compound: C=C1C2CC[C@@]3(C)[C@H](c4ccoc4)OC(=O)C[C@]13O[C@H]1CC(O)C(C)(C)C(CC(=O)OC)[C@@]21C (stereo partly drawn) [3alpha-HYDROXY-3-DEOXYANGOLENSIC ACID METHYL ESTER]
- cell viability [1]: 1.01 ± 0.049
- cell viability [2]: 0.943 ± 0.081
- cell viability [3]: 1.02 ± 0.059
- TCF/Wnt firefly luciferase reporter signal [4]: 1.05 ± 0.05
- TCF/Wnt firefly luciferase reporter signal [5]: 0.968 ± 0.06

Compound: CC1=C(/C=C/C(C)=C/C=C/C(C)=C/C(=O)O)C(C)(C)CCC1
- cell viability [1]: 0.9525 ± 0.0078
- cell viability [2]: 0.973 ± 0.067
- cell viability [3]: 0.994 ± 0.052
- TCF/Wnt firefly luciferase reporter signal [4]: 0.912 ± 0.037
- TCF/Wnt firefly luciferase reporter signal [5]: 0.889 ± 0.018

Compound: Cn1c(=O)[nH]c2ncn(C)c2c1=O
- cell viability [1]: 0.987 ± 0.13
- cell viability [2]: 1.04 ± 0.021
- cell viability [3]: 1.02
- TCF/Wnt firefly luciferase reporter signal [4]: 1.05 ± 0.13
- TCF/Wnt firefly luciferase reporter signal [5]: 1.02 ± 0.072

Compound: CC1(C)C=Cc2c(cc3occ(-c4ccc5c(c4)OCO5)c(=O)c3c2O)O1
- cell viability [1]: 0.951 ± 0.083
- cell viability [2]: 0.926 ± 0.17
- cell viability [3]: 0.952 ± 0.042
- TCF/Wnt firefly luciferase reporter signal [4]: 0.909 ± 0.012
- TCF/Wnt firefly luciferase reporter signal [5]: 1 ± 0.042

Compound: CCCCCCCC/C=C/CCCCCCCCOP(=O)([O-])OCC[N+](C)(C)C
- cell viability [1]: 0.984 ± 0.052
- cell viability [2]: 0.886 ± 0.2
- cell viability [3]: 1.02 ± 0.03
- TCF/Wnt firefly luciferase reporter signal [4]: 0.986 ± 0.034
- TCF/Wnt firefly luciferase reporter signal [5]: 0.982 ± 0.018

Compound: CC(=O)OC[C@@]1(O)C[C@@]23CC[C@@H]4c5ccoc5CC[C@@]4(C)[C@@H]2CC[C@@H]1C3
- cell viability [1]: 1.02 ± 0.028
- cell viability [2]: 1.05 ± 0.042
- cell viability [3]: 1.02
- TCF/Wnt firefly luciferase reporter signal [4]: 1.08 ± 0.16
- TCF/Wnt firefly luciferase reporter signal [5]: 1.16 ± 0.057

Compound: CN(Cc1cc(Br)cc(Br)c1N)C1CCCCC1
- cell viability [1]: 0.975 ± 0.036
- cell viability [2]: 1.04 ± 0.035
- cell viability [3]: 0.905 ± 0.052
- TCF/Wnt firefly luciferase reporter signal [4]: 0.8435 ± 0.0035
- TCF/Wnt firefly luciferase reporter signal [5]: 0.867 ± 0.022
